PubChem BioAssay (Tox21)
Results filed as inconclusive are left out. Activity calls are given as the source filed them. Calls come from the whole dose curve; as a rule, active = well fitted curve in the direction sought with a large enough effect in the repeat runs; inconclusive = weak or mixed curves; inactive = no such curve, though single readings can be large; an effect the other way counts as inactive or inconclusive.

How the values were obtained:
[1] = A CellTox Green Cytotoxicity Assay to monitor cytotoxicity in HepG2 cells - 0 hour (AID 1224882); note: nearly all actives have a fitted effect of over 35% in size
How it was run: (§1)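 Continuous culture of HepG2 cells with a membrane-impermeant DNA dye; rising fluorescence marks dead cells. Compound exposure lasted up to 40 h at 37 C, with reads every 8 h from 0 h.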

[2] = A CellTox Green Cytotoxicity Assay to monitor cytotoxicity in HepG2 cells - 32 hour (AID 1224883); note: nearly all actives have a fitted effect of over 50% in size
How it was run: as §1

[3] = A CellTox Green Cytotoxicity Assay to monitor cytotoxicity in HEK293 cells - 8 hour (AID 1224884); note: nearly all actives have a fitted effect of over 35% in size
How it was run: (§2)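 Each value comes from one timepoint of a single continuous run in which HEK293 cells with CellTox Green were exposed to compound for up to 40 h at 37 C, dye fluorescence rising with cell death.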

[4] = qHTS RealTime-Glo MT Cell Viability Assay in HepG2 cells - 16 hour (AID 1224885); note: nearly all actives have a fitted effect of over 50% in size
How it was run: (§3)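 Real-time, nonlytic viability: 600 HepG2 cells/well mixed with NanoLuc enzyme plus prosubstrate; 5 h settle, compound (DMSO) added by pintool; luminescence monitored over 40 h at 37 C.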

[5] = qHTS RealTime-Glo MT Cell Viability Assay in HEK293 cells - 24 hour (AID 1224886); note: top concentration of the series differs between compounds; nearly all actives have a fitted effect of over 50% in size
How it was run: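 Cells + reagent dispensed (600 cells/well, HEK293) → 5 h at 37 C/5% CO2 → 23 nL compound in DMSO pinned → 40 h at 37 C → luminescence read at 0, 8, 16, 24, 32, 40 h.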

[6] = qHTS RealTime-Glo MT Cell Viability Assay in HEK293 cells - 8 hour (AID 1224887); note: top concentration of the series differs between compounds; nearly all actives have a fitted effect of over 50% in size
How it was run: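 qHTS format; HEK293 cells with NanoLuc/prosubstrate reagent, 37 C/5% CO2 for 5 h pre-dosing; compounds 23 nL in DMSO; luminescence at each time point reflects viable cells.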

[7] = A CellTox Green Cytotoxicity Assay to monitor cytotoxicity in HEK293 cells - 16 hour (AID 1224888); note: nearly all actives have a fitted effect of over 35% in size
How it was run: as §2

[8] = qHTS RealTime-Glo MT Cell Viability Assay in HepG2 cells - 0 hour (AID 1224889); note: nearly all actives have a fitted effect of over 50% in size
How it was run: as §3

[9] = A CellTox Green Cytotoxicity Assay to monitor cytotoxicity in HepG2 cells - 8 hour (AID 1224890); note: nearly all actives have a fitted effect of over 45% in size
How it was run: as §1

[10] = qHTS assay to identify small molecule antagonists of the estrogen receptor alpha (ER-alpha) signaling pathway using the BG1 cell line in the presence of 0.1 nM 17-beta-estradiol - cell viability counter screen (AID 1259241); note: nearly all actives have a fitted effect of over 40% in size
How it was run: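 CellTiter-Fluor read (30 min, 37C) on ER-alpha/ERE-luc VM7Luc4E2 cells; 22 hr compound treatment; agonist 0.1 nM E2 final; same-well multiplex.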

Measured: Potency

O=C(NCO)NCO
inactive: all assays above

O=C1CN=C(c2ccccc2)c2cc([N+](=O)[O-])ccc2N1
inactive: all assays above

NC(=O)O
inactive: all assays above

COC(=O)C(c1ccccc1)C1CCCCN1 (stereo not given)
inactive: all assays above

OC(Cn1cncn1)(c1ccc(F)cc1)c1ccccc1F (stereo not given)
inactive: all assays above

CCC#N
inactive: all assays above

CC(=O)[C@H]1CC[C@H]2[C@@H]3CC[C@H]4C[C@H](O)CC[C@]4(C)[C@H]3C(=O)C[C@]12C
inactive: all assays above

CC(C)CC#N
inactive: all assays above

CCCCP(CCCC)CCCC
inactive: all assays above

CC1(C)COP(Oc2ccccc2)OC1
inactive: all assays above

O=C1OC(c2ccc(O)c(S(=O)(=O)O)c2)(c2ccc(O)c(S(=O)(=O)O)c2)c2c(Br)c(Br)c(Br)c(Br)c21
inactive: all assays above

COP(=S)(OC)Oc1c(Cl)cc(C)cc1Cl
inactive: all assays above

COCC(=O)N(c1c(C)cccc1C)N1CCOC1=O
inactive: all assays above

C=C(C)[C@@H]1CC=C(C=O)CC1
inactive: all assays above

NC(=O)c1cc([N+](=O)[O-])cc([N+](=O)[O-])c1
inactive: all assays above

CCCCOP(=O)(O)OCCCC
inactive: all assays above

CNCC(=O)c1ccc(O)c(O)c1
inactive: all assays above

CC(Oc1ccc(Oc2ncc(C(F)(F)F)cc2Cl)cc1)C(=O)O (stereo not given)
inactive: all assays above

Cc1cccc(C#N)c1
inactive: all assays above

c1cc2c(c(N3CCNCC3)c1)OCCO2
inactive: all assays above

CCOc1nc(C(Cl)(Cl)Cl)ns1
inactive: all assays above

C[C@]12CC[C@H]3[C@@H](CC=C4C[C@@H](O)CC[C@@]43C)[C@@H]1CC[C@@H]2O
inactive: all assays above

CNNC
inactive: all assays above

COc1cc(OC)nc(NC(=O)NS(=O)(=O)c2ncccc2OCC(F)(F)F)n1
inactive: all assays above

Nc1cnn(-c2ccccc2)c(=O)c1Cl
inactive: all assays above
